An excerpt weighted towards active compounds, which were near 3.6% of everything screened.
Pf apPOL inh = Pf-apPOL inhibitors, biochemical, fluorescence | actives 0.25% (n = 210,000) | AID 1794808, 2022 | inhibition, % at 10 µM | Plasmodium falciparum apicoplast DNA polymerase (apPOL) | Recombinant Pf-apPOL, molecular beacon fluorescence, 1.5 h
mHTT-CaM PPI inh = mutant huntingtin-calmodulin interaction inhibitors – biochemical, AlphaScreen, primary screen; AID 1671202, 2021; inhibition, % at 15 µM; actives 3.6% (n = 190,000); AlphaScreen His-mHTT/GST-CaM binding, luminescence;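 note: 0% = both proteins with DMSO and 100% = one protein alone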
The depositor's hits bear a star; ! = not active in a repeat. Cut-off read from the data, not from the text of the source: active = inhibition above about 50%; inactive = the rest.

How did COC(=O)c1ccc(C=C2Oc3c(CN4CCN(CCO)CC4)c(O)cc(C)c3C2=O)cc1 do in these assays?
Pf apPOL inh: -15; mHTT-CaM PPI inh: 15

How did CCOC1=NN(c2ccc([N+](=O)[O-])cc2)C(=O)/C1=C/c1ccccc1Cl do in these assays?
Pf apPOL inh: -6; mHTT-CaM PPI inh: 79*

What do the screens show for `O=C(NC1CCN(Cc2ccccc2)CC1)c1cccn2c(=O)c3cc(Cl)ccc3nc12`?
Pf apPOL inh: -2; mHTT-CaM PPI inh: 13

Results for COc1ccc(-c2cc3n(n2)CCCN(C(=O)C2CCOC2)C3)cc1 (centres undefined) ?
Pf apPOL inh: -2; mHTT-CaM PPI inh: -1

What do the screens show for `COc1ccc(NC(=O)CN2N=NC3C(=O)N(c4ccc(F)cc4)C(=O)C32)cc1Cl` (centres undefined)?
Pf apPOL inh: 8; mHTT-CaM PPI inh: 2

Results for OC[C@@H]1[C@@H](c2ccccc2)C(c2ccc(F)cc2)=NN1c1ccccc1 ?
Pf apPOL inh: -6; mHTT-CaM PPI inh: 67*

What do the screens show for `O=C(Cc1cccc(F)c1)N1CCCC(c2ccnc(Nc3cccc(F)c3)n2)C1` (centres undefined)?
Pf apPOL inh: -2; mHTT-CaM PPI inh: 73*

How did Cc1cccc(CNC(=O)c2ccc3c(c2)n(C)c(=O)c2ccnn23)c1 do in these assays?
Pf apPOL inh: 6; mHTT-CaM PPI inh: 58*

Results for CCC1CCc2c(sc(NC(=O)c3ccccc3Br)c2C#N)C1 (centres undefined) ?
Pf apPOL inh: 15; mHTT-CaM PPI inh: 0

What do the screens show for `Nc1nonc1-n1nnc(C(=O)N2CCOCC2)c1-c1ccccc1`?
Pf apPOL inh: -1; mHTT-CaM PPI inh: -5

How did O=C1Nc2ccccc2C(O)(C(=O)NCc2ccccc2Cl)N1c1c(F)cccc1F (centres undefined) do in these assays?
Pf apPOL inh: -3; mHTT-CaM PPI inh: 7

How did O=C(CCCOc1ccccc1)N1CCN(c2cccc(Cl)c2)CC1 do in these assays?
Pf apPOL inh: -6; mHTT-CaM PPI inh: 70*

Results for O=C(Nc1ccc2c(c1)OCCO2)c1ccc(CSC2CCCCC2)cc1 ?
Pf apPOL inh: 0; mHTT-CaM PPI inh: 2

What do the screens show for `COc1ccc2c(c1)NC1(CCN(C(=O)Cc3cccc(F)c3)CC1)c1cccn1-2`?
Pf apPOL inh: 2; mHTT-CaM PPI inh: 73*

Results for CC1(C)CC(=O)C2=C(C1)N(c1ccccc1)C(N)=C(C#N)C2c1ccc(Br)s1 (centres undefined) ?
Pf apPOL inh: -3; mHTT-CaM PPI inh: 89*

Results for Cc1ccc(-c2ncccc2O)cc1 ?
Pf apPOL inh: -7; mHTT-CaM PPI inh: 1

How did COc1ccc(C2/C=C\CN(C(=O)c3ccccc3)[C@@H](Cc3ccccc3)C(=O)N2Cc2ccc(F)cc2)cc1 (some centres undefined) do in these assays?
Pf apPOL inh: -3; mHTT-CaM PPI inh: 87*

Results for c1cc2c(cc1CN1CCCCCC1)OCO2 ?
Pf apPOL inh: -8; mHTT-CaM PPI inh: -5

What do the screens show for `O=C(CSCc1c(F)cccc1Cl)c1ccc2c(c1)OCCO2`?
Pf apPOL inh: -11

How did CC(CC(=O)Nc1ccc(Cl)cc1Cl)c1ccccc1 (centres undefined) do in these assays?
Pf apPOL inh: -8; mHTT-CaM PPI inh: -14

Results for O=S(=O)(Nc1ccc(S(=O)(=O)N2CCOCC2)cc1)c1cc(Cl)ccc1Cl ?
Pf apPOL inh: -4; mHTT-CaM PPI inh: 3

How did CCOc1cc(/C=C2\C(=O)ON=C2C)cc(Cl)c1OCc1ccc(F)cc1 do in these assays?
Pf apPOL inh: -1; mHTT-CaM PPI inh: 93*

How did COc1cc(/C=C2/NC(=O)N(Cc3ccc(Cl)cc3)C2=O)cc(Cl)c1OCC(=O)O do in these assays?
Pf apPOL inh: 20; mHTT-CaM PPI inh: 38

What do the screens show for `O=C1CC(C(F)(F)C(F)F)=Nc2ccccc2N1`?
Pf apPOL inh: -7; mHTT-CaM PPI inh: -10

How did CCCn1cc(C2=CCN(S(=O)(=O)c3cccc(Cl)c3)CC2)c2cccnc21 do in these assays?
Pf apPOL inh: -6; mHTT-CaM PPI inh: 12

What do the screens show for `COc1ccc(NC(=O)C2(C)Oc3cccnc3N(C(C)C)C2=O)c(OC)c1` (centres undefined)?
Pf apPOL inh: -3; mHTT-CaM PPI inh: -5

How did COc1ccccc1-c1cnn2c(Nc3ccc(NC(C)=O)cc3)cc(C)nc12 do in these assays?
Pf apPOL inh: -4; mHTT-CaM PPI inh: 54*

How did COc1ccc(NC(=O)N2CCC(N3CCN(Cc4ccccc4)C3=O)CC2)cc1OC do in these assays?
Pf apPOL inh: -7; mHTT-CaM PPI inh: 4

Results for O=C1CSC(c2cn(-c3ccccc3)nc2-c2ccccc2)N1Cc1cccnc1 (centres undefined) ?
Pf apPOL inh: -4; mHTT-CaM PPI inh: 30

How did COc1ccccc1-n1c(SCC(=O)Nc2ccc(F)cc2F)nc2c(c1=O)SCC2 do in these assays?
Pf apPOL inh: -1; mHTT-CaM PPI inh: 13

How did CCN(CC)c1ccc(NC(=O)c2ccc(OC)c([N+](=O)[O-])c2)cc1 do in these assays?
Pf apPOL inh: -1; mHTT-CaM PPI inh: 62*

Results for CCN(CC)CCSc1nc2ccc(OC)cc2[nH]1 ?
Pf apPOL inh: 5; mHTT-CaM PPI inh: 26

Results for CCN1c2cc(C)ccc2-n2cccc2C12CCN(C(=O)NCc1ccccc1)CC2 ?
Pf apPOL inh: -1; mHTT-CaM PPI inh: 81*

How did CC(C)N1CCN(C(=O)C2CN(C(=O)c3ccncc3)CC23CCCCC3)CC1 (centres undefined) do in these assays?
Pf apPOL inh: 3; mHTT-CaM PPI inh: -4

Compound activity (PubChem)
